Bioassay records: PubChem BioAssay, National Center for Advancing Translational Sciences (NCATS)
PNC assembly inh = High Content Assay for Compounds that inhibit the Assembly of the Perinucleolar Compartment; activity change (PNC), negative = inhibition, % at 10 µM; AID 2417, 2010; PC3M PTB-GFP, PNC prevalence imaging, 16 h; stronger effect = lower value; 140,000 tested, 3.1% active;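 active = readout at or below -70, meaning at least 70% loss of cells showing the perinucleolar compartment, a nuclear body marking cancer cells; inconclusive = readout between -30 and a set limit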
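Read-out is percentage of cells bearing a perinucleolar compartment, from automated 20x imaging of fixed, Hoechst-stained PC3M PTB-GFP cells. Cells were seeded 4 h, then exposed 16 h to compound (23 nl of library stock) in duplicate plates.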
HttQ103 aggreg = qHTS Multiplex Assay to Identify Dual Action Probes in a Cell Model of Huntington: Aggregate Formation (GFP); PC12 HttQ103-GFP aggregates, Acumen cytometry, 40 h; Potency, µM (titrated, usually from 46.1 µM), most hits filed as inhibitors; 220,000 tested, 1.1% active; AID 1688, 2009; note: nearly all actives have a fitted effect of over 60% in size
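Huntingtin Q103 exon 1–GFP aggregates in induced PC12 cells (100 nM tebufenozide) were quantified by cytometry from lysates, with compounds dosed in titration.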
HTT cytoprotect = qHTS Multiplex Assay to Identify Dual Action Probes in a Cell Model of Huntington: Cytoprotection (ATP); Potency, µM (top dose mostly 56.4 µM), usual class: activators; PC12 HTT-Q103 induced, cytoprotection, ATP luminescence, 40 h; 230,000 tested, 0.14% active; AID 1471, 2008; note: nearly all actives have a fitted effect of over 45% in size
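Readout: ATPlite luminescence (ATP level). Model: stable PC12, inducible Htt exon1 Q103-GFP. Inducer: tebufenozide, 100 nM final. Compounds: dose series. No G418 in medium.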
Numbers stand for hits; – = inactive; ? = inconclusive; · = not tested or not shown; ! = repeats disagree; [ ] = remark or other dose. Shown is part of a subset that was picked to be rich in hits. Unless noted, calls come from the whole dose curve; as a rule, active = well fitted curve in the direction sought with a large enough effect; inconclusive = small, poorly fitted or top-dose-only effect, or another doubt; inactive = no such curve, though single readings can be large; an effect the other way counts as inactive or inconclusive.

SMILES | PNC assembly inh | HttQ103 aggreg | HTT cytoprotect
CC(=O)Nc1nc2c(c3c1c(=O)oc1ccccc13)CCCC2 | ? | – | –
O=C(c1ccco1)N1CCN(CC(O)COc2ccc3oc4ccccc4c3c2)CC1 (configuration not stated) | -93 | ? | –
CN(C)CCOC(c1ccccc1)c1ccccc1 (tested in a mixture with another compound) | – | – | 3.2µM!
Cn1cccc1C(=O)OCc1csc(-c2ccccc2)n1 | – | – | –
CCCCCn1c(SCCCC)nc2c1c(=O)[nH]c(=O)n2C | – | – | –[10 µM]
Cc1nc2c(c(-c3ccccc3)c1C#N)C(=O)c1ccccc1-2 | – | – | –
O=C(O)C(Cc1ccccc1)n1cnnn1 (configuration not stated) | – | – | –[0.074 µM]
CN(Cc1ccco1)C(=O)C(Cc1ccccc1)NS(=O)(=O)c1ccc2c(c1)CCC(=O)N2 (configuration not stated) | -81 | – | –
CNC(=O)c1ccccc1NC(=O)c1c(O)c2c([nH]c1=O)CCCC2 | – | – | –
Cc1c(C(=O)NNc2c(Cl)cccc2Cl)n(C)oc1=O | · | –[9.22 µM] | –[10 µM]
CCN(CC)CCNc1nc(-c2ccccc2)nnc1C(F)(F)F | – | – | –[10 µM]
COc1ccc(Nc2cc(C(=O)NCCCN3CCN(C)CC3)c3ccccc3n2)cc1 | – | – | –
Cn1ncc([N+](=O)[O-])c1C(=O)Nc1ccn(Cc2ccccc2F)n1 | – | – | –
Cc1ccccc1-n1c(SCC(=O)N2CCOCC2)nc(O)cc1=O | – | – | –
COc1cccc(C2C(C#N)=C(N)N(c3ncn[nH]3)C3=C2C(=O)CCC3)c1 (configuration not stated) | ? | – | ·
Cc1ccc(S(=O)(=O)Cc2ccc(C(=O)N3CCCC3)o2)cc1 | -87 | – | –
O=C1c2cccc(OCc3ccc(F)cc3)c2CCN1Cc1ccc(F)cc1 | – | 20µM | –[10 µM]
CC/C(=N\NC(=O)C(N)=O)c1ccccc1O | – | 10µM | ·
O=C1CC(N2CCC(O)CC2)C(=O)N1c1ccc(Br)cc1 (configuration not stated) | – | – | –
Cc1cccc(Nc2nnc(SCC(=O)Nc3ccccc3[N+](=O)[O-])s2)c1C | – | – | –[10 µM]
O=[N+]([O-])c1ccc(/C=C/c2ccc3ccccc3n2)cc1 | · | ? | –
Cc1ccc(S(=O)(=O)N2CCN(c3ccccn3)CC2)cc1 | · | –[9.22 µM] | –[10 µM]
O=c1cc(CN2CCN(S(=O)(=O)c3ccc4c(c3)OCCO4)CC2)c2ccc(O)cc2o1 | – | – | –
Cc1cc(=O)n2nc(N3CCCC(C(=O)N4CCN(c5ccccc5)CC4)C3)sc2n1 (configuration not stated) | -117 | – | –
Cc1c(NC(=O)CSC2=C(C#N)C(c3ccccc3F)CC(=O)N2)c(=O)n(-c2ccccc2)n1C (configuration not stated) | – | – | –
SMILES | PNC assembly inh | HttQ103 aggreg | HTT cytoprotect
O=C(N/N=C/c1ccccc1)c1sccc1OCc1ccc(F)cc1 | – | – | –
CC(OC(=O)c1cc2sccc2n1C)C(=O)NCc1cccs1 (configuration not stated) | -81 | – | –[10 µM]
O=C(O)Cc1csc(-c2ccc(Cl)cc2)n1 | · | – | –
CCOC(=O)c1ccccc1NC(=O)CSc1nncn1C | · | –[9.22 µM] | –[10 µM]
COC(=O)c1nc2n(n1)C(c1ccccc1OC)C1=C(CCCC1=O)N2 (configuration not stated) | ? | – | –
O=C(NC1CCCCCC1)C(=S)N1CCCC1 | · | – | –
COc1ccc(NC(=O)Cn2nnc(-c3ccccc3NC(=O)C3CC3)n2)cc1 | -103.7 | – | –
CCN(/C=N/S(=O)(=O)c1ccc(Cl)cc1)CC | · | –[9.22 µM] | –[10 µM]
O=C(N/N=C/c1ccc[nH]1)c1ccccc1OCc1ccccc1Cl | · | – | –[10 µM]
N#C/C(=C\c1cn(CCOc2ccccc2F)c2ccccc12)C(=O)NCc1cccs1 | ? | – | –[10 µM]
OCCNc1nc(C2CC2)nc2c1nnn2Cc1ccccc1Cl | ? | – | –[10 µM]
Cc1ccc(N2C(=O)C3C4C=CC(CNC(=S)Nc5ccc(Cl)cc5)(O4)C3C2=O)cc1 (configuration not stated) | ? | – | –[10 µM]
O=c1c2ccccc2cnn1-c1nc2ccccc2s1 | · | · | –[0.074 µM]
CS(=O)(=O)c1cccc(C(=O)NCc2ccccc2)c1 | – | – | –[10 µM]
OC(CNc1nc2ccccc2s1)c1ccccc1 (configuration not stated) | -82 | – | –
CC(C)N(CC(=O)Nc1ccc(Cl)cc1C(F)(F)F)C(=O)CCl | · | 14µM | –
Cc1ccc(S(=O)(=O)Cc2ccc(C(=O)N3CCN(c4cc(C)ccc4C)CC3)o2)cc1 | ? | – | –
CN(C)CCOC(c1ccccc1)c1ccccc1 | – | ? | –
CCCCS(=O)CC(COC)OC(=O)c1ccccc1 (configuration not stated) | · | – | –[10 µM]
O=C(Cn1cnc2sc(-c3ccccc3)cc2c1=O)NCc1ccco1 | -90.2 | – | –[1.9 µM]
Cc1c(NC(=O)C(C)OC(=O)c2cc(-c3cccc4ccccc34)nc3ccccc23)c(=O)n(-c2ccccc2)n1C (configuration not stated) | – | – | –[10 µM]
Oc1ccc(O)cc1 | · | – | 31.6µM!
CC(C)(C)c1ccc(C(=O)Nc2ccc(C=C(C#N)C#N)cc2)cc1 | -134 | – | –[10 µM]
C/C(=C\c1ccccc1)C(=O)N1CCN(c2cccc(C(F)(F)F)c2)CC1 | -91.0 | – | –[10 µM]
O=C1C2=CC[C@H]3C(=O)N(C[C@@H]4CCCO4)C(=O)[C@@H]3[C@@H]2[C@H](O)[C@@H]2O[C@H]12 | · | · | 1.41µM
SMILES | PNC assembly inh | HttQ103 aggreg | HTT cytoprotect
CCOc1ccc(-c2csc(/C(C#N)=C\c3ccc(O)c([N+](=O)[O-])c3)n2)cc1 | ? | 7.9µM | –[10 µM]
CCOc1cc(NC(=S)NCC2CCCO2)c(OCC)cc1NC(=O)C1CC1 (configuration not stated) | · | –[9.22 µM] | –[10 µM]
O=C(N/N=C/c1cccs1)c1cc(C2CC2)nc2ccccc12 | – | – | –[10 µM]
CCOc1ccccc1OCCOCCN1CC(C)OC(C)C1 (configuration not stated) | -87 | – | –[0.074 µM]
CC(=O)c1cccc(-n2nnnc2SCC(=O)Nc2ccccc2N2CCCCC2)c1 | -106 | – | –
COC(=O)CCS(=O)(=O)c1ccc(NC(C)=O)cc1 | – | – | –
C=CCNc1nc(-c2ccc(Cl)cc2)cs1 | – | – | –
COc1ccc(S(=O)(=O)N2CCCCCC2)cc1Br | · | –[9.22 µM] | –[10 µM]
c1ccc(CCNc2ncnc3nc[nH]c23)cc1 | ? | 11µM | –[0.074 µM]
CCOc1ccccc1C(=O)Nc1ccsc1C(=O)OC | -110 | ? | –[10 µM]
O=C(O)CSCC(=O)Nc1ccc(Cl)cc1C(F)(F)F | · | –[9.22 µM] | –
Cc1nnsc1-c1c(C(=O)N2CCOCC2)c(C)nn1-c1ccc(Cl)cc1 | · | –[9.22 µM] | –[10 µM]
CN(C)S(=O)(=O)c1ccc2c(c1)nc(CCC(=O)NCc1ccc(Cl)cc1)n2C | · | ? | 0.63µM
C[C@@H](C(=O)N[C@@H](Cc1ccccc1)C(=O)O)n1nnc2ccccc2c1=O | · | –[9.22 µM] | –[10 µM]
Cc1nc(NC(=O)C2CC2)sc1C(=O)NC1CCCCC1 | · | –[9.22 µM] | –[10 µM]
N#Cc1c(-c2ccc(F)cc2)noc1N | ? | – | ?
